Usually inhibition stands for the relative decrease from the control value, in per cent.

SMILES strings stand for the structures. Screen size: about 320,000 compounds; about 1,200 (0.38%) were called active.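 Rule for the calls: active = inhibition above the screen-wide mean plus 3 SD, limit set per campaign (cut at about 26% in these data); inactive = the rest.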 Only a selection was taken, and actives are over-represented in it overall.

This test deals with Acyl-protein thioesterase 2 (Homo sapiens) (UniProt O95372). Description: inhibition of human lysophospholipase 2 – biochemical, fluorescence polarization, FP-Rh probe ABPP, counter-screen for PME1 inhibitor project, primary screen (AID 2177).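 Note: 0% = LYPLA2 with DMSO and 100% = wells lacking LYPLA2 enzyme.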 Conditions: recombinant LYPLA2, FP-Rh probe fluorescence polarization; at 5.9 µM; stronger effect = higher value. On the technique in general: In fluorescence polarisation assays a small probe gives low polarisation when free and higher when bound to something large.
Sequence of Acyl-protein thioesterase 2 (Homo sapiens) (O95372 whole entry, looked up): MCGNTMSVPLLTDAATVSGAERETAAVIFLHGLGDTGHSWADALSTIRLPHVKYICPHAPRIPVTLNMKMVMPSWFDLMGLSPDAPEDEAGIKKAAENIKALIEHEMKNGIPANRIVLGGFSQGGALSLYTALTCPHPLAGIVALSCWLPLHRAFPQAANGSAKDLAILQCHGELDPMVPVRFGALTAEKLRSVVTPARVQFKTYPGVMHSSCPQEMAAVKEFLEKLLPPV
`CN1CCN(c2ccc(S(=O)(=O)N3CCOCC3)cc2NC(=O)CCc2ccccc2)CC1`: the inhibition is 6.09% (inactive).

For `CCC(=O)c1ccc(OCC(O)CN2CC(C)OC(C)C2)cc1` (stereo unspecified), the inhibition is 2.23% (inactive).

On to `Cc1cccc(OCC(O)CN2CCN(CCN3C(=O)c4cccc5cccc(c45)C3=O)CC2)c1C` (stereo unspecified), for which the inhibition is 31.6% (active).

In the case of `CCN(CC)c1ccc(C(=O)Nn2c(C)nc3ccccc3c2=O)cc1`, the inhibition was 4.7% (inactive).

For `COc1ccc(/C=N/NC(=O)c2ccc(Cl)cc2)cc1COC(C)=O`, the inhibition is -4.59% (inactive).

For `Cc1onc(C(=O)Nc2ccc3c(c2)OCO3)c1[N+](=O)[O-]`, the inhibition is 7.4% (inactive).

For the molecule `COc1ccc(S(=O)(=O)N2CCOCC2)cc1NC(=O)Cc1c(F)cccc1Cl`, the inhibition was -4.41% (inactive).

For `Cc1nn2c(=O)cc(COC(=O)c3ccc(NC(=O)C(C)(C)C)cc3)nc2s1`, the inhibition was 31.4% (active).

`COc1cc(S(=O)(=O)N(Cc2cccs2)C2CC2)ccc1-n1cnnn1`: the inhibition is 3.27% (inactive).

Turning to `Cc1c(CC(=O)NCC(=O)NCC(=O)O)c(=O)oc2cc3oc4c(c3cc12)CCCC4`, the inhibition is 4.77% (inactive).

Regarding `COc1cccc(C(=O)Nc2nnc(S(=O)(=O)N3CCOCC3)s2)c1`, the inhibition is -0.08% (inactive).

Consider `COc1ccc(N2CCN(C(=O)COc3ccc4c(C)cc(=O)oc4c3)CC2)cc1`, for which the inhibition is 11.7% (inactive).

On to `O=C1C2C3C=CC(C3)C2C(=O)N1c1ccc(-c2nc3ccccc3c(=O)o2)cc1` (stereo unspecified), for which the inhibition was 1.58% (inactive).

As to `C[C@@H](NC(=O)OC(C)(C)C)c1nnc(S(=O)(=O)Cc2ccccc2)o1`, the inhibition is -2.33% (inactive).

Turning to `CCCc1c(C(=O)Nc2ccc(F)cc2)cnn1-c1ccccc1`, the inhibition was -3.93% (inactive).

Regarding `CC1=C(C(=O)OCC2CCCCC2)C(c2ccc(F)cc2)NC(=O)N1` (stereo unspecified), the inhibition was 0.63% (inactive).

Regarding `COc1ccc(C(CC(=O)Nc2ccc(C)cc2)NC(=O)C(F)(F)F)cc1` (stereo unspecified), the inhibition was -1.1% (inactive).

As for `COc1ccc([C@H]2CC(=O)C=C(c3ccc(C)cc3)C2)cc1`, the inhibition is 15.7% (inactive).

In the case of `O=C(Cc1ccc(Br)cc1)NCCN1CCOCC1`, the inhibition was 4.15% (inactive).

`O=C(CCCN1C(=O)CSc2ncccc21)N1CCN(c2cccc(C(F)(F)F)c2)CC1`: the inhibition was 63.4% (active).

On to `O=[N+]([O-])c1ccc(Oc2ccc(F)cc2Br)c2ccncc12`, for which the inhibition was 41.4% (active).

With `COc1ccccc1NC(=O)CSc1nnc(CNC(=O)c2ccccc2F)o1`, the inhibition is -2.81% (inactive).

For the molecule `Cc1ccc(C(=O)Cn2cc([N+](=O)[O-])nc2C)cc1`, the inhibition is 14.3% (inactive).

With `COc1cccc(N(C(=O)c2ccn[nH]2)C2(C(=O)Nc3c(C)cccc3C)CCCCC2)c1`, the inhibition is -1.38% (inactive).

Take `CCOc1ccc(C(=O)NC(=S)Nc2ccc(N3CCOCC3)c(Cl)c2)cc1[N+](=O)[O-]`: the inhibition was 26.8% (active).

Take `CC(=O)Nc1ccc(NC(=O)CN2C(=O)COc3ccc(S(=O)(=O)N4CCCCC4)cc32)cc1`: the inhibition was -8.84% (inactive).

`CCOc1ccc(C(=O)NC(=S)Nc2ccc(NC(=O)C(C)C)cc2)cc1[N+](=O)[O-]`: the inhibition was 19.4% (inactive).

With `N#Cc1ccc(OCc2nnc(-c3ccc([N+](=O)[O-])cc3)o2)cc1`, the inhibition was 32.3% (active).

`CCOc1ccc(NC(=O)CN(C)C(=O)CCSc2ccc(F)cc2)cc1OCC`: the inhibition was 6.29% (inactive).

Turning to `O=P(O)(CP(=O)(c1ccccc1)c1ccccc1)c1ccccc1O`, the inhibition is -2.71% (inactive).

As for `CC(C)NC(=O)CSc1nnc(COc2ccccc2Cl)o1`, the inhibition is 1.63% (inactive).

Consider `Clc1ccc(C2=CSC3=Nc4cccc5cccc(c45)N23)cc1`, for which the inhibition was 0.51% (inactive).

`O=C(Nc1cccc2ccccc12)N1CCN(Cc2ccc3c(c2)OCO3)CC1`: the inhibition was 1.22% (inactive).

As to `COc1ccc(N2CC(C(=O)NCCN3C(=O)S/C(=C\c4cccnc4)C3=O)CC2=O)c(OC)c1` (stereo unspecified), the inhibition was 57.6% (active).

Take `Cc1ccc(S(=O)(=O)N(C)CC(=O)OCC(=O)N2CC(=O)Nc3ccccc32)cc1`: the inhibition was 2.05% (inactive).

On to `CC(C)CNC(=O)C(=O)NCC(c1ccc2c(c1)OCO2)N1CCOCC1` (stereo unspecified), for which the inhibition was 6.19% (inactive).

Take `O=C(c1cc(-c2ccc(Cl)cc2)on1)N1CCN(c2ccccc2)CC1`: the inhibition is 31.3% (active).

Regarding `Cc1cc(SCC(=O)NCCN2C(=O)CSC2=O)nc2ccccc12`, the inhibition was -4.03% (inactive).

As to `COc1ccc(NC(=O)CC2SC(N3CCCCC3)=NC2=O)cc1OC` (stereo unspecified), the inhibition was -2.51% (inactive).

For `CCCC(=O)N(CCc1ccccc1)Cc1nc2ccccc2c(=O)[nH]1`, the inhibition is -5.43% (inactive).

As to `COc1ccc(-c2nnc(SC(C)C(=O)NC3CC3)o2)cc1` (stereo unspecified), the inhibition is 1.72% (inactive).

Take `Cc1ccccc1NC(=O)Cc1nc(COC(=O)c2cccnc2Cl)cs1`: the inhibition is 2.11% (inactive).

As for `CCOc1ccc(N2CC(C(=O)NCCN3C(=O)S/C(=C\c4cccnc4)C3=O)CC2=O)cc1` (stereo unspecified), the inhibition is 6.19% (inactive).

In the case of `O=C(c1ccc(OC2CCN(Cc3ccccn3)CC2)cc1)N1CCCCCC1`, the inhibition is 3.95% (inactive).

Consider `CCc1ccc(C2C(C#N)=C(N)Oc3n[nH]c(CC(=O)OC)c32)cc1` (stereo unspecified), for which the inhibition is 5.23% (inactive).

Consider `COCCOC(=O)c1sc(=S)n(CCOC)c1N`, for which the inhibition is 34.7% (active).

As for `COc1cnn(-c2ccc([N+](=O)[O-])cc2)c(=O)c1Cl`, the inhibition was 6.75% (inactive).

As for `N#CCSc1nn(-c2ccc(F)cc2)c(=S)s1`, the inhibition is -7.24% (inactive).

As for `CCC(C)CCN1CCN=C1N(C)C` (stereo unspecified), the inhibition was 8.55% (inactive).

With `Cn1nc(C(F)(F)F)c(C(=O)Nc2cccc(C(F)(F)F)c2)c1SCc1ccc(Cl)cc1`, the inhibition is -39.3% (inactive).

In the case of `CC(=O)N1c2ccc(S(=O)(=O)N3CCC(C(=O)NC4CCCCC4C)CC3)cc2CC1C` (stereo unspecified), the inhibition was -1.87% (inactive).

In the case of `CN(C)CCCn1c(SCc2ccc(Cl)cc2)nnc1-c1ccncc1`, the inhibition was 2.66% (inactive).

With `CC/C(Cc1ccccc1)=N/NC(=O)CCn1nnc2ccccc21`, the inhibition is 9.11% (inactive).

As for `O=C(c1ccc2c(c1)OCO2)N1CCOCC1`, the inhibition was 2.23% (inactive).

As to `CSc1cccc(NC(=O)CN2C(=O)COc3ccc(S(=O)(=O)N4CCOCC4)cc32)c1`, the inhibition is 35.7% (active).

For `O=C(CCCC(=O)N1CCN(c2cccc(Cl)c2)CC1)c1ccccc1`, the inhibition is 24.1% (inactive).

In the case of `COC(=O)c1c(NC(=O)COc2ccc(Cl)cc2Cl)sc2c1CC(C)(C)NC2(C)C`, the inhibition is 1.16% (inactive).

`O=C(c1cc(-c2ccc(F)cc2)on1)N1CCN(c2ccc(F)cc2)CC1`: the inhibition is 8.86% (inactive).

Consider `CCC(C)NC(=O)c1ccc(NC(=O)CC2SC(N3CCCCC3)=NC2=O)cc1` (stereo unspecified), for which the inhibition is -2.2% (inactive).

As to `CC(C)N(Cc1ccccc1)C(=O)COC(=O)c1ccccc1SCC(=O)N1CCCC1`, the inhibition was 1.65% (inactive).

`CCOc1[nH]n(-c2ccc(Cl)cc2)c(=O)c1C=Nc1ccc(O)cc1`: the inhibition was 3.53% (inactive).

Turning to `CCOc1ccccc1N1CCN(C(=O)c2ccc3[nH]c(C)c(C)c3c2)CC1`, the inhibition was -3.51% (inactive).

Regarding `O=c1[nH]n(-c2ccc([N+](=O)[O-])cc2)c(=O)c2ccccc12`, the inhibition is 33.6% (active).

Consider `COc1ccc(NC(=O)CN2C(=O)COc3ccc(S(=O)(=O)N4CCOCC4)cc32)cc1`, for which the inhibition was 7% (inactive).

As to `CCC(=O)c1ccc(OCC(O)CN2CCN(c3cccc(C(F)(F)F)c3)CC2)cc1` (stereo unspecified), the inhibition is 64.8% (active).

On to `Cc1ncc([N+](=O)[O-])n1CCOC(=O)c1ccc(Br)cc1`, for which the inhibition was 4.52% (inactive).

As to `Cc1[nH]c2ccccc2c1C(=O)C(C)Sc1nnc(C2CC2)o1` (stereo unspecified), the inhibition is 1.82% (inactive).

Take `c1ccc(-c2ccnc3nc(-n4cccc4)nn23)cc1`: the inhibition was 5.32% (inactive).

On to `Cc1cc(C)c(C#N)c(SCc2[nH]nc3c2C(c2ccccc2)C(C#N)=C(N)O3)n1` (stereo unspecified), for which the inhibition was 55.3% (active).

On to `N#CCc1ccc(OC(=O)c2cccnc2)cc1`, for which the inhibition was -0.53% (inactive).

Turning to `O=C(COc1ccc(S(=O)(=O)Nc2cccc(C(F)(F)F)c2)cc1)N1CCOCC1`, the inhibition is 2.78% (inactive).

On to `C[C@H](OC(=O)n1ccnc1)[C@@H]1O[C@@]2(C)CCC[C@@H]1O2`, for which the inhibition was 3.91% (inactive).

In the case of `Cc1nc([N+](=O)[O-])cn1CC(=O)Nc1ccc(Cl)cc1`, the inhibition is 35.7% (active).

`COC(=O)c1cccc(-n2[nH]nnc2=S)c1`: the inhibition was -1.32% (inactive).

`CN=C1S/C(=C\c2c(OC)cc(OC)cc2OC)C(=O)N1C`: the inhibition was -0.06% (inactive).

`Cc1ccc(S(=O)(=O)N(CC(=O)NCc2ccco2)c2ccccc2C)cc1`: the inhibition was -4.36% (inactive).

On to `Cc1cccc(C(=O)NC(=S)N2CCN(c3ccc([N+](=O)[O-])cc3)CC2)c1`, for which the inhibition is 0.8% (inactive).

Take `CCC(Cc1ccccc1)NS(=O)(=O)c1ccc2c(c1)NC(=O)CS2` (stereo unspecified): the inhibition is 1.66% (inactive).

With `CC[N+](C)(CC)CCC[n+]1c(-c2ccccc2)c2cc(N)ccc2c2ccc(N)cc21`, the inhibition was 72.4% (active).

Take `CCN(CC(=O)Nc1ccccc1OC)C(=O)CC1CC2CCC1C2` (stereo unspecified): the inhibition was 4.24% (inactive).

With `Cc1ccccc1Cn1c2ccccc2c2cnn(CC(=O)NCc3ccco3)c(=O)c21`, the inhibition is -21% (inactive).

For the molecule `COCCn1c(SCC(=O)c2[nH]c(C)c(C(C)=O)c2C)nc2ccccc2c1=O`, the inhibition was -1.43% (inactive).

Consider `CC(NCc1cccs1)C(=O)Nc1cc(Cl)cc(Cl)c1` (stereo unspecified), for which the inhibition is -2.93% (inactive).

As to `COc1ccccc1C(=O)NC(CCSC)C(=O)N1CCN(C/C=C/c2ccccc2)CC1` (stereo unspecified), the inhibition is 37.6% (active).

In the case of `O=C1Cc2ccccc2Sc2ccc(Cl)cc21`, the inhibition is -9.53% (inactive).

`CCOC(=O)N1CCN(S(=O)(=O)c2ccc3c(c2)C(C)C(=O)N3)CC1` (stereo unspecified): the inhibition was -2.51% (inactive).

`CCOC(=O)CSc1nc2ccc(C)cc2n2cnnc12`: the inhibition is -0.15% (inactive).

For `CC(=O)NC12CC3CC(C1)CC(C(=O)N1CCN(C(=O)c4ccco4)CC1)(C3)C2`, the inhibition is 6.61% (inactive).

Take `O=C(Nc1ccc(N2CCN(C(=O)c3ccccc3)CC2)c(Cl)c1)c1cccnc1`: the inhibition is 27.9% (active).

On to `COc1ccc(NC(=O)COC(=O)c2ccc(NS(=O)(=O)/C=C/c3ccccc3)cc2)cc1`, for which the inhibition is -12% (inactive).

Take `CCOC(=O)N1CCN(c2c(NCCN3CCN(c4ccccc4F)CC3)c(=O)c2=O)CC1`: the inhibition is 1.74% (inactive).
